Experimental data reported in PubChem BioAssay (EPA / NIEHS).
Results filed as inconclusive are left out. Calls of active or inactive are those of the source. The calls were made as follows, unless noted: active = hit-call score of the fitted dose curve at least 0.9, where 1 is the maximum; inactive = score below 0.9.

Columns and labels:
[1] = CCTE_Mundy_HCI_Cortical_Synap_Neur_Matur_NeuronCount: CCTE's Synaptogenesis and Neurite Maturation Assay in rat cortical cells for Neuron Count, Mundy Lab (AID 2284242; active = hit-call score of the fitted dose curve at least 0.9, where 1 is the maximum)
In short: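 Neuron counts come from automated high-content imaging of Hoechst nuclei and MAP2/synaptophysin immunostaining at DIV 12, with loss of signal judged against DMSO. Cultures of rat cortical cells had glial growth arrested by AraC at DIV 5; chemical exposure began DIV 7.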

[2] = IUF_NPC2c_oligodendrocyte_migration_120hr: Leibniz Research Institute for Environmental Medicine (IUF) 120-hour Neural Progenitor Cell Migration Assay for Oligodendrocyte Migration (NPC2c) (AID 2284297);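 also: O4-positive oligodendrocyte migration distance divided by radial glia migration distance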
In short: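 Using fetal brain neural progenitor spheres differentiating in N2 medium at 37C, compounds were present for 120 h. Oligodendrocyte migration distance, normalized to radial glia migration, was measured from imaged O4 staining.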

[3] = IUF_NPC2a_radial_glia_migration_120hr: Leibniz Research Institute for Environmental Medicine (IUF) 120-hour Neural Progenitor Cell Migration Assay for Radial Glia Migration (NPC2a) (AID 2284298)
In short: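 Exposure of 0.3 mm primary hNPC spheres runs day 0 to 120 h with a half-volume medium change at day 3. Fixed cells get Hoechst staining; high-content analysis of nuclear positions yields radial glia migration distance per well, compared against DMSO controls.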

[4] = IUF_NPC2a_radial_glia_migration_72hr: Leibniz Research Institute for Environmental Medicine (IUF) 72-hour Neural Progenitor Cell Migration Assay for Radial Glia Migration (NPC2a) (AID 2284299)
In short: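 Radial glia migration (µm, sphere core edge to migration front, four directions averaged) from brightfield images at 72 h; hNPC spheres differentiating on PDL/laminin in N2 medium, compound exposure at 7 concentrations from plating.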

[5] = IUF_NPC2b_neuronal_migration_120hr: Leibniz Research Institute for Environmental Medicine (IUF) 120-hour Neural Progenitor Cell Migration Assay for Neuron Migration (NPC2b) (AID 2284300)
In short: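 Fetal human NPC spheres migrate on PDL/laminin during 120 h compound treatment; neuronal migration distance, glia-normalized, scored versus DMSO control.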

[6] = IUF_NPC3_neuronal_differentiation_120hr: Leibniz Research Institute for Environmental Medicine (IUF) 120-hour Neuronal Differentiation Assay (NPC3) (AID 2284301)
In short: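 Value is percent TUBB3-positive neurons among Hoechst-stained nuclei in the migration area, scored by trained CNN after 120 h differentiation. Primary hNPC spheres on poly-D-lysine/laminin, N2 medium, continuous dosing from day 0, half-refeed day 3; DMSO reference.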

[7] = IUF_NPC4_neurite_length_120hr: Leibniz Research Institute for Environmental Medicine (IUF) 120-hour Neuronal Morphology Assay for Neurite Length (NPC4) (AID 2284302)
In short: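 Neurite length, the mean in um across TUBB3-stained neurons, is derived by skeletonization of high-content images after 120 h differentiation. Compound exposure, 7 concentrations plus solvent control, ran from plating of hNPC spheres on poly-D-lysine/laminin, with medium half-replaced on day 3.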

[8] = IUF_NPC5_oligodendrocyte_differentiation_120hr: Leibniz Research Institute for Environmental Medicine (IUF) 120-hour Oligodendrocyte Differentiation Assay (NPC5) (AID 2284304; active = hit-call score of the fitted dose curve at least 0.9, where 1 is the maximum;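 also: primary human fetal neural progenitor spheres plated to migrate and differentiate; share of O4-positive cells among Hoechst nuclei found by CNN image analysis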)
In short: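 After plating on poly-D-lysine/laminin, fetal-derived hNPC spheres differentiated for 120 h at 37C in compound-containing N2 medium, refreshed by half on day 3. O4 immunostaining over Hoechst nuclei in the migration zone gave oligodendrocyte percentage relative to DMSO.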

[9] = IUF_NPC4_neurite_area_120hr: Leibniz Research Institute for Environmental Medicine (IUF) 120-hour Neuronal Morphology Assay for Neurite Area (NPC4) (AID 2284305; active = hit-call score of the fitted dose curve at least 0.9, where 1 is the maximum)
In short: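 Neurite area (pixels, nuclei excluded) of TUBB3-positive neurons from hNPC spheres differentiating 5 days under continuous exposure at 37 C, 5% CO2. High-content imaging; loss of signal versus DMSO control across 7 concentrations.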

[10] = IUF_NPC2-5_cytotoxicity_72hr: Cytotoxicity Assessment at 72 hours in the Leibniz Research Institute for Environmental Medicine (IUF) Neural Progenitor Cell Migration and Differentiation Assay for Cytotoxicity (NPC2-5) (AID 2284306; active = hit-call score of the fitted dose curve at least 0.9, where 1 is the maximum;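 also: LDH release into supernatant measured by resorufin fluorescence marking membrane damage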)
In short: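 Membrane-integrity cytotoxicity at 72 h, read as LDH-driven resorufin fluorescence in supernatant. hNPC spheres from fetal cortex differentiate on coated plates in N2 medium, 37C, 5% CO2; seven serial compound concentrations plus solvent control (DMSO ≤0.1%).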

Measured: outcome

CCCc1cc(=O)[nH]c(=S)[nH]1
inactive: [1]

C[Si]1(C)O[Si](C)(C)O[Si](C)(C)O[Si](C)(C)O1
not listed: [1]
inactive: all other assays above

CC(=O)Oc1ccccc1C(=O)O
not listed: [1] | [8] | [9]
inactive: all other assays above

OC[C@@H](O)[C@@H](O)[C@H](O)[C@H](O)CO
inactive: all assays above

O=c1[nH]cc(F)c(=O)[nH]1
inactive: [1]
